# According to ChEMBL document CHEMBL3988442, “University of Dundee, Small-Polar-MMV Screening Library” (2021):
# For some assays here: Measured potencies and affinities stand elsewhere.
# Key:
# Parameters in all cases: scale not given: direction of the effect not stated beside the values
# [1] = molecular target: Protein translocase subunit SecA (Escherichia coli (strain K12)) (UniProt P10408); assay: Assay to Identify E. coli SecA ATPase Inhibitors; format: functional; settings: 30 µM
# [2] = molecular target: T1, Ubiquitin-activating enzyme e1, putative (Leishmania donovani (strain BPK282A1)) (UniProt E9BSI1); assay: Leishmania donovani Ubiquitin Activating Enzyme (LdE1); format: functional; settings: 30 µM
# T1 sequence (whole entry): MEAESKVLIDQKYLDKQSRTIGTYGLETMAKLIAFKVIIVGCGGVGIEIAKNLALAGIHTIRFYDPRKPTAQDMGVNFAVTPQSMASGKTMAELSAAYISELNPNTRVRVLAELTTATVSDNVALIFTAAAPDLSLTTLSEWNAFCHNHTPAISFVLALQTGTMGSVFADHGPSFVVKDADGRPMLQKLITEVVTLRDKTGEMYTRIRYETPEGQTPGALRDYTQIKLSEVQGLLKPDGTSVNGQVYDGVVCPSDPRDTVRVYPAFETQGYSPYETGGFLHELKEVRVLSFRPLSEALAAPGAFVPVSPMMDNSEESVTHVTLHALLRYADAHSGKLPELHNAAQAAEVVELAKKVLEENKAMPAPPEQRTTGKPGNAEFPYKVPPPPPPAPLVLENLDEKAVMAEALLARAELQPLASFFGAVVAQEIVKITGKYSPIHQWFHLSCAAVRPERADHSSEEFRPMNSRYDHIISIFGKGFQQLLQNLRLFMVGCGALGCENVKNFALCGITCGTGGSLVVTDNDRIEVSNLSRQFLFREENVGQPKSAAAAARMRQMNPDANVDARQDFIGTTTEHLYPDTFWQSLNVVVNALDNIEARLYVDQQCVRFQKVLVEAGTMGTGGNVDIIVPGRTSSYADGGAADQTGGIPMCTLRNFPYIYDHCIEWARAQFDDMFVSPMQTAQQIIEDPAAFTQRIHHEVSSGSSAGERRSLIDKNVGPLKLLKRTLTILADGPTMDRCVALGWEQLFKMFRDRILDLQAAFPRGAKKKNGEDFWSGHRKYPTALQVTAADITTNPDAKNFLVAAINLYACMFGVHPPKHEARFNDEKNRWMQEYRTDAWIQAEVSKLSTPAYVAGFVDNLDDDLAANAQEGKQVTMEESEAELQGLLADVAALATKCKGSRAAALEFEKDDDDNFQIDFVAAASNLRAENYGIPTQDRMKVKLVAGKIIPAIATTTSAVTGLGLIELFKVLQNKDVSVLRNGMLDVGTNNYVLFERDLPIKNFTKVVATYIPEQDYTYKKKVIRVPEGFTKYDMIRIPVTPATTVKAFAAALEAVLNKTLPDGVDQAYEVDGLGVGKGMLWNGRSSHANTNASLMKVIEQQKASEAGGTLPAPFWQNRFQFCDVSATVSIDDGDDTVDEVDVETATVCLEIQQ
# [3] = molecular target: AMP-activated protein kinase, AMPK (Homo sapiens) (UniProt P54646+O43741+P54619+Q9UGJ0+Q9Y478+Q13131+Q9UGI9); assay: AMP-dependent Kinase enzyme assay. An in vitro enzyme assay that detects ADP turnover that is directly proportional to AMPK activity. This uses naive AMPK that is activated during the assay with MK-8722; format: functional; settings: 30 µM
# [4] = molecular target: Sialic acid-binding Ig-like lectin 9 (Homo sapiens) (UniProt Q9Y336); assay: Hs-Siglec9 ALPHAscreen SOP 20170721; settings: 10 µM
# Trypanosoma cruzi = assay: Trypanosoma cruzi phosphomannomutase and mannose-1-phosphate guanylyltransferase assay; format: functional; settings: 10 µM
# [5] = molecular target: T2, Arginase-2, mitochondrial (Homo sapiens) (UniProt P78540); assay: in vitro enzyme assay to detect the production of urea directly proportional to the activity of Arginase II; format: functional; settings: 33.3 µM; note: in the data most compounds retested in dose-response had high values
# T2 sequence (whole entry): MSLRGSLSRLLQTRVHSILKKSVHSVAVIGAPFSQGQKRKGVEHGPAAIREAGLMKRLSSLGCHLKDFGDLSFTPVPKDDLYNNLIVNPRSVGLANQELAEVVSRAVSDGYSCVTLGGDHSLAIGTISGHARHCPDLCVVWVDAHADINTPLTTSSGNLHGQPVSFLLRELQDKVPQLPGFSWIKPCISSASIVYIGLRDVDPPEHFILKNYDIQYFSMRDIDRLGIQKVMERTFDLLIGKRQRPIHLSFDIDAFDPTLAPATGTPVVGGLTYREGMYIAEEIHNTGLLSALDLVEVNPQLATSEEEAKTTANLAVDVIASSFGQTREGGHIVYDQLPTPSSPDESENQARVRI
# [6] = molecular target: T3, Proteasome subunit beta (Trypanosoma cruzi) (UniProt O96673); assay: Trypanosoma cruzi proteasome chymotrypsin-like activity (TcProtChymo) assay.; note: in the data most compounds retested in dose-response had high values; format: functional; settings: 9.37 µM
# T3 sequence (whole entry): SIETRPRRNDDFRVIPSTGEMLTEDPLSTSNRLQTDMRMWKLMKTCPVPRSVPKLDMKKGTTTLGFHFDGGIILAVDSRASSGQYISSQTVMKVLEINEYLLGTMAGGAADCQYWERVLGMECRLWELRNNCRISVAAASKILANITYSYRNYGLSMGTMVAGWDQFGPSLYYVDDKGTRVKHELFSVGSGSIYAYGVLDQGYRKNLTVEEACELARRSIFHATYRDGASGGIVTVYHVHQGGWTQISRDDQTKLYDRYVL
# Homo sapiens = organism: Homo sapiens; assay: To identify inhibition of the IFN signalling (Jak-Stat) pathway via expression of an eGFP reporter gene under the control of an IFN-stimulated response element (ISRE) containing MxA promoter.; format: functional; settings: 30 µM
# [7] = molecular target: T4, Tyrosyl-tRNA synthetase, putative (Trypanosoma cruzi (strain CL Brener)) (UniProt Q4DSP6); assay: Trypanosoma cruzi tyrosyl tRNA synthetase (TcYRS) _High Tyrosine SOP; format: functional; settings: 30 µM; note: in the data most compounds retested in dose-response had high values
# T4 sequence (whole entry): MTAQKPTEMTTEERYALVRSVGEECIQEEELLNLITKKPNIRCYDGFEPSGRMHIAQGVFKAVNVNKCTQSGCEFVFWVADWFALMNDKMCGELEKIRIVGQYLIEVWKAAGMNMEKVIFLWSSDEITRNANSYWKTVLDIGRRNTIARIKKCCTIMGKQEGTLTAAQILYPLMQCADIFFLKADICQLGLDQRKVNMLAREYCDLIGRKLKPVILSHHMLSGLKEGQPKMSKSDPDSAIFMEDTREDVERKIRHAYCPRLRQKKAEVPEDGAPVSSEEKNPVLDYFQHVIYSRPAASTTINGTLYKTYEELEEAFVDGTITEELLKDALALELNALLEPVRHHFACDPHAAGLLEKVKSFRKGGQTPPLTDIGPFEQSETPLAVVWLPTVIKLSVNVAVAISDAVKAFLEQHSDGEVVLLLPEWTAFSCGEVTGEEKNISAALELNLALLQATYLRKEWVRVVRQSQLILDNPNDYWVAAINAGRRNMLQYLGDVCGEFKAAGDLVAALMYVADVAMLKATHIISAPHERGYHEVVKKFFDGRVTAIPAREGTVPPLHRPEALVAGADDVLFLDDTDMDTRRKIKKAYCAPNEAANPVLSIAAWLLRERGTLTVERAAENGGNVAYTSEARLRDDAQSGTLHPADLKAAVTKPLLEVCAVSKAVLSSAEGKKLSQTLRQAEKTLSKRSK
# [8] = molecular target: T4, Tyrosyl-tRNA synthetase, putative (Trypanosoma cruzi (strain CL Brener)); assay: Trypanosoma cruzi tyrosyl tRNA synthetase (TcYRS) SOP; format: functional; settings: 30 µM
# [9] = molecular target: Chromo domain-containing protein 1 (Saccharomyces cerevisiae (strain ATCC 204508 / S288c) (Baker's yeast)) (UniProt P32657); assay: ScCHD-1 Enzyme Inhibition Assay; format: functional; settings: 30 µM; note: in the data most compounds retested in dose-response had high values
# Chain of Chromo domain-containing protein 1 (Saccharomyces cerevisiae (strain ATCC 204508 / S288c) (Baker's yeast)) (P32657 whole entry, the tested form may be a part): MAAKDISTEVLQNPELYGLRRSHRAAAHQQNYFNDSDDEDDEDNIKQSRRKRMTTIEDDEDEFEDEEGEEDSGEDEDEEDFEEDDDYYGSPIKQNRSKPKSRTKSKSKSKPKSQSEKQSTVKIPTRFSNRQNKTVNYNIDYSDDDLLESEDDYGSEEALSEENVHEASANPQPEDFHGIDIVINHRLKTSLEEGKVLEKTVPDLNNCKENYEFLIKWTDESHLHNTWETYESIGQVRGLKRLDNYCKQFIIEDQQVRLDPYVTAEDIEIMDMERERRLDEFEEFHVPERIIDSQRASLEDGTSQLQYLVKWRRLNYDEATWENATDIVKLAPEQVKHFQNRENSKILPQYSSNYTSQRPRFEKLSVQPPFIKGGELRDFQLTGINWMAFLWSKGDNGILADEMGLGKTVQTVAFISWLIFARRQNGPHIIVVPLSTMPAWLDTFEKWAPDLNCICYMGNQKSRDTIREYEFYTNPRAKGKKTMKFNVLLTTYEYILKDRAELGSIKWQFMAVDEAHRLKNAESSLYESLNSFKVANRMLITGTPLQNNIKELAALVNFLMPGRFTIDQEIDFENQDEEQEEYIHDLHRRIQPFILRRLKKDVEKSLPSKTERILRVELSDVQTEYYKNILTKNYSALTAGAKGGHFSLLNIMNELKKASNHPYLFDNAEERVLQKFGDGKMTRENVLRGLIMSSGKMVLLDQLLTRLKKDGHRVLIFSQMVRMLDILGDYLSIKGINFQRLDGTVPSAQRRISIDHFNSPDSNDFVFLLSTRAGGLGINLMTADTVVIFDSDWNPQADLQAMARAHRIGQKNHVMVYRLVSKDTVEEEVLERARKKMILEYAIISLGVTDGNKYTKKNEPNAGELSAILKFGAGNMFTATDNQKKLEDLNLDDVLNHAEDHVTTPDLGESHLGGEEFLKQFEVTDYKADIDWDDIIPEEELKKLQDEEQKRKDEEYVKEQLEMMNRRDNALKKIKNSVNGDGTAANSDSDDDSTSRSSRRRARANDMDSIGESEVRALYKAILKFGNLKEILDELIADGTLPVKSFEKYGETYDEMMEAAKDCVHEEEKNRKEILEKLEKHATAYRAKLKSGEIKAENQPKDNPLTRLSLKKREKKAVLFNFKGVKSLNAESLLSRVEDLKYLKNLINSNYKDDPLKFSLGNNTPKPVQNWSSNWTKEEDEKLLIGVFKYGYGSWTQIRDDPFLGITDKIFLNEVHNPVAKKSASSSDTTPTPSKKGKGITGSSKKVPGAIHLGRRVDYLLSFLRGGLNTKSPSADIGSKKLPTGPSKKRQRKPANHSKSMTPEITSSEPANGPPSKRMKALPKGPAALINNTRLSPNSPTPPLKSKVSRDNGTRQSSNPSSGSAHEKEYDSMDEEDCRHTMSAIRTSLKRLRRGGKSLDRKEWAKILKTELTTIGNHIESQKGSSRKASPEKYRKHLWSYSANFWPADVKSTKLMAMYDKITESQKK
# Chain of Protein translocase subunit SecA (Escherichia coli (strain K12)) (P10408 whole entry): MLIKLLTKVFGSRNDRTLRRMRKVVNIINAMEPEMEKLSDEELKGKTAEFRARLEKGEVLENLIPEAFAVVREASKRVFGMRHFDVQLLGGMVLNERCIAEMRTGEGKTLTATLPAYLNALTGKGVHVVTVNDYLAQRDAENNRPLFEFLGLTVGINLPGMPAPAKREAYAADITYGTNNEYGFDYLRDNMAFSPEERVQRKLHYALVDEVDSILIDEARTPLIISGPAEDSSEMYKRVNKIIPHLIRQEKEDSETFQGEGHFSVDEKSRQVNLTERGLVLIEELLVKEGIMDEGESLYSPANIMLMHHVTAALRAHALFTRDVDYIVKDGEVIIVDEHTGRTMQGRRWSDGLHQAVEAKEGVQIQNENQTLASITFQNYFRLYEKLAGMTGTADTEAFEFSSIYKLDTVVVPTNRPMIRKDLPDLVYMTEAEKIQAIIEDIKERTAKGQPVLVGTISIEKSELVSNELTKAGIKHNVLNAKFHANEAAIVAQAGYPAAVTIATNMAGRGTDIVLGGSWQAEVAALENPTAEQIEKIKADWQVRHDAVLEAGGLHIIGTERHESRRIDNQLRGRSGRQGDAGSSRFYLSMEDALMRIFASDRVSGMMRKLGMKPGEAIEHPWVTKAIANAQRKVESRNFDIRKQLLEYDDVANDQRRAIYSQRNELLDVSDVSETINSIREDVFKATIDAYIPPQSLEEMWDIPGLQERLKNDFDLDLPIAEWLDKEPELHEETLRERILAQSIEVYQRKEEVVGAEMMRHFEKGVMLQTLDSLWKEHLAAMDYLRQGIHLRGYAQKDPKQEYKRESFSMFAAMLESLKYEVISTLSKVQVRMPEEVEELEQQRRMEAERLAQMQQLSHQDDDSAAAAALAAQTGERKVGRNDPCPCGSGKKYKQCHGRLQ
# Chain of Sialic acid-binding Ig-like lectin 9 (Homo sapiens) (Q9Y336 whole entry): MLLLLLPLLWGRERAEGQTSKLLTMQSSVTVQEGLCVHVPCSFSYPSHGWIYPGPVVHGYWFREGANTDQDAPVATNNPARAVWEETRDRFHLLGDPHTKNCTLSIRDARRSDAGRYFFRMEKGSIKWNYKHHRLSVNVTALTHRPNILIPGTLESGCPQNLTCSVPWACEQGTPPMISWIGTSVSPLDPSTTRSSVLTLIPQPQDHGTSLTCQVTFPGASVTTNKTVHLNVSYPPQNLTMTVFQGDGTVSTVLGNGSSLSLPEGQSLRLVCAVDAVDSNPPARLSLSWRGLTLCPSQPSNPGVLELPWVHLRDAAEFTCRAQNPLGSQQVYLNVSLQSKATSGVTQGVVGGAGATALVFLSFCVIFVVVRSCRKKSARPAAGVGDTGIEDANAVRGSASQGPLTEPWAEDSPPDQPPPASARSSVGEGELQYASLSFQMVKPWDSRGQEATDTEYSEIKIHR
Structure (SMILES),Percent Effect [1] [%],Percent Effect [2] [%],Percent Effect [3] [%],Percent Effect [4] [%],Percent Effect (Trypanosoma cruzi) [%],Percent Effect [5] [%],Percent Effect [6] [%],Percent Effect (Homo sapiens) [%],Percent Effect [7] [%],Percent Effect [8] [%],Percent Effect [9] [%]
Cc1ccccc1C(=O)NCc1ccc(N2CCNC(=O)C2)c(F)c1,-3.15,8.11,-2.71,4.68,0.579,-2.86,8.97,-16.3,4.76,12.2,-2.41
CN1CCN(C[C@@H]2OC[C@H]3CN(Cc4cccc(F)c4)CC[C@H]32)CC1,0.931,2.67,4.95,4.78,2.9,-53.9,7.01,-8.27,2.08,2.5,-4.33
CS(=O)(=O)N1CCCC12CCCN(S(=O)(=O)c1cc(F)cc(F)c1)C2 (stereo unspecified),-5.6,-8.11,3.16,-10,-3.23,-2.23,10,14.4,0,-1.24,-0.985
CCS(=O)(=O)N1Cc2nccn2CC(Cn2nc(C)nc2C)C1 (stereo unspecified),-2.08,13.5,-5.79,32.6,4.2,19.6,16.9,-17.4,5.38,18.5,-4.54
Cc1cc(CN2CCC(c3ccnn3CCO)CC2)no1,-3.65,20.2,-6.78,7.01,6.7,3.8,7.45,-6.11,4.43,21.5,-6.58
c1ccc(CCCN2CC(n3cccn3)C2)cc1,0.15,2.7,-2.18,-4.46,5.48,-2.03,14.7,25.9,7.92,23.2,-5.99
CC(C)c1nnc2n1CCN(CC(=O)Nc1sccc1C#N)C2,-8.13,7.89,-4.21,-3.31,-3.83,1.08,-3.13,-0.485,-2.46,-6.17,3.89
Cn1cc(C2CCCN2Cc2csc(C(C)(C)C)n2)cn1 (stereo unspecified),-8.01,12.7,-5.07,14.2,6.33,-5.32,4.01,-16.1,8.37,16.5,-9.19
COc1ccc(Oc2cncc(C3CCCN3C(C)=O)n2)cc1 (stereo unspecified),-0.946,12.2,4.91,-7.65,-3.56,0.696,9.36,15.2,0,3.9,-11.7
COCCN1CCC(CNC(=O)C2(c3cccc(C)c3)CC2)CC1,-2.68,3.8,0.953,1.27,-4.82,2.8,0.172,7.85,1.04,2.53,-25
OCCC1CN(C2CCC2)CCN1C1CCCC1 (stereo unspecified),-3.14,-1.39,-6.25,-1.98,7.87,-1.77,2.28,-37,1.05,7.69,3.1
CN(Cc1cnn(C)c1)C(=O)NCc1csc(Br)c1,-1.72,16.2,10.9,-2.71,-8.08,2.77,14.7,17.1,-3.96,-1.22,-6.6
CCOc1ccc(CC(=O)N2CCN(c3nccn3C)CC2)cc1,-0.699,13,1.57,3.44,-5.62,-7.1,18.6,9.26,4.23,14.1,-6.41
O=C(c1cccnc1N1CCOCC1)N1CCCC1Cn1cccn1 (stereo unspecified),-4.57,7.79,5.93,8.78,1.47,0.632,-0.242,-15.5,3.81,2.35,-12
CC(=O)N(Cc1ncc(C)o1)C1CCN(Cc2ccncc2Cl)C1 (stereo unspecified),-2.28,15.6,-3.8,-0.636,3.62,1.05,11.2,-2.79,11.4,30.6,-18.4
CN1CCN(Cc2ccccc2CNC(=O)c2ccc(Br)cc2F)CC1,-2.05,5.41,-1.3,7.25,-1.86,3.72,3.35,9.27,5.38,11.1,-4.37
